Screens: PubChem, National Center for Advancing Translational Sciences (NCATS)
GPT2 inhibitor: blocks human glutamate pyruvate transaminase 2. Q8TD30. Recombinant GPT2, coupled pyruvate oxidase/HRP Amplex Red fluorescence. 0.25% of 100,000 active. Potency, µM (highest dose often 57.7 µM), without a hit: at the top dose activity change, negative = inhibition, usual class: inhibitors; active = well fitted inhibition curve with a large enough effect; inconclusive = small, poorly fitted or top-dose-only effect; also: % is scaled to controls: 0 for no effect and ±100 for the full control effect; nearly all actives have a fitted effect of over 60% in size
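Fluorescence of coupled pyruvate oxidase/HRP/Amplex Red system (50uM Amplex, 30 min, dark) reports pyruvate formed by GPT2. Enzyme reaction: 10ng/uL GPT2, 2mM L-alanine, 250uM a-KG, 30 min room temperature, pH 7.5; 50uM AOA control.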
NPR1 antag: antagonists of human natriuretic peptide receptor Npr1 | AID 1347048 | HEK293 hNpr1 GloSensor cGMP, ANP-stimulated luminescence | 1.6% of 76,000 active | P16066 | Potency, µM (top dose mostly 46.3 µM), inactives show top-dose activity change, negative = inhibition, usual class: inhibitors; also: % is scaled to controls: 0 for no effect and ±100 for the full control effect; nearly all actives have a fitted effect of over 60% in size
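Compound pre-incubated 30 min at room temperature on GloSensor-loaded HEK293 cells stably carrying hNpr1 and the pGS-40F cGMP biosensor. Stimulation uses hNppA at 0.1 nM final; luminescence is taken at baseline and 20 min post-agonist.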
NPR1 antag cnf: hNpr1 antagonism, confirmation assay | AID 1347044 | HEK293 hNpr1 cGMP GloSensor luminescence, ANP-stimulated | 76% of 1,400 active | shares compounds with NPR1 antag | Potency, µM (highest dose often 57.6 µM), inactives show at the highest dose activity change, negative = inhibition, actives largely listed as inhibitors; also: nearly all actives have a fitted effect of over 70% in size
Npr2 selectivity: antagonizes human Npr2, subtype selectivity check; shares compounds with NPR1 antag; HEK293 hNpr2 GloSensor cGMP luminescence, CNP-stimulated; Potency, µM (series often up to 57.6 µM), without a hit: top-dose activity change, negative = inhibition, usual class: inhibitors; 67% of 1,400 active; also: nearly all actives have a fitted effect of over 70% in size
FLuc inh counter: counter-screen for Npr1 antagonists: firefly luciferase inhibitors. shares compounds with NPR1 antag. purified FLuc enzyme, luminescence, Km substrate. Potency, µM (highest dose often 57.6 µM), inactives show at the top dose activity change, negative = inhibition, actives largely listed as inhibitors. 0.7% of 1,400 active; active = well fitted inhibition curve with a large enough effect; inconclusive = small, poorly fitted or top-dose-only effect; also: 0% is about no effect
Target sequence (P08659 whole entry, looked up): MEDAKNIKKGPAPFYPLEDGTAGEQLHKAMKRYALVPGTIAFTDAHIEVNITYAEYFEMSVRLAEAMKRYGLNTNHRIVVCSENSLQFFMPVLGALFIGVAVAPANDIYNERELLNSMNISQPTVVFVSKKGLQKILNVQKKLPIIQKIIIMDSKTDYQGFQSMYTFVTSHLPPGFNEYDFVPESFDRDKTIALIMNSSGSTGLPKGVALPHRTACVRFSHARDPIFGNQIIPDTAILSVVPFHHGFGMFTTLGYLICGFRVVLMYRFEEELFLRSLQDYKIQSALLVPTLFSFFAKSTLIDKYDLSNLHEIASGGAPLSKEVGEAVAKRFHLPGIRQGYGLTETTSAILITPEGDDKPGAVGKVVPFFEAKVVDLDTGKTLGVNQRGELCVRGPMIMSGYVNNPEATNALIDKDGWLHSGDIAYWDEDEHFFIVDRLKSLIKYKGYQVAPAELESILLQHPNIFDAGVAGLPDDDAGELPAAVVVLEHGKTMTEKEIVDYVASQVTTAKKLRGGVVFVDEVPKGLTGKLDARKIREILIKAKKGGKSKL
GloSensor cGMP: reduces cGMP signal in GloSensor control cells; shares compounds with NPR1 antag; HEK293 GloSensor cGMP, SNP-stimulated, luminescence; Potency, µM (highest dose often 57.6 µM), for inactives: top-dose activity change, negative = inhibition, usual class: inhibitors; 69% of 1,400 active; AID 1347051; also: % is scaled to controls: 0 for no effect and ±100 for the full control effect; nearly all actives have a fitted effect of over 70% in size
An asterisk follows results filed as active; i = inactive; ? = inconclusive; . = not tested or not shown; [ ] = dose if it differs, or a comment. Many of the other results were omitted from the sample, so hits are more common in it than they were. Unless noted, calls follow the shape of the full dose curve. Potency is read from the fitted curve at half-maximal effect.

SMILES | GPT2 inhibitor | NPR1 antag | NPR1 antag cnf | Npr2 selectivity | FLuc inh counter | GloSensor cGMP
COc1cccc(-c2cc3c(=O)n(CCNC(=O)c4ccc5cc[nH]c5c4)ccn3n2)c1 | ? | -18% | . | . | . | .
Cc1ccc(C2Cn3nnc(C(=O)N4CCN(C(=O)c5cccc(C)c5)CC4)c3CO2)cc1 (stereo not drawn) | i | 11µM* | 22µM* | 22µM* | -1% | 19µM*
CCN(Cc1ccccc1)C(=O)CCC1CCN(S(=O)(=O)c2ccccc2)CC1 | 1% | -21% | ? | -20% | -2% | -13%
COc1ccc(C(=O)N2CCCC(n3cc(-c4nc(-c5ccccc5)no4)nn3)C2)cc1 (stereo not drawn) | -10% | ? | . | . | . | .
Cc1cc(C)cc(-c2ccc(CN3CCCC3C(=O)N3CCC(Cc4ccccc4)CC3)cc2)c1 (stereo not drawn) | 1% | . | . | . | . | .
O=C1NCc2ccccc2CC12CCN(CC1CC=CCC1)CC2 (stereo not drawn) | -13% | . | . | . | . | .
CCOc1ccc(C(=O)N2CCCN(c3cc(-c4ccc(F)cc4)[nH]n3)CC2)cc1 | ? | 22µM* | 27µM* | ? | 0% | 22µM*
COC(=O)c1ccc2nc(CO[C@H]3CN(Cc4ccc(Cl)cc4)C[C@H]3F)[nH]c2c1 | i | 32µM* | 40µM* | 35µM* | -11%[86.2 µM] | 35µM*
Cc1ccc(C)c(OCc2cc(C(=O)N(C)Cc3cnccn3)no2)c1 | 0%[11.5 µM] | 4% | . | . | . | .
O=C(c1ccc(C(F)(F)F)cc1)N1CCn2c(nn(-c3ccncc3)c2=O)C1 | i | ? | 24µM* | ? | 4%[86.2 µM] | 22µM*
O=C(Nc1cc(-c2ccncc2)nn1-c1ccccc1)c1ccc(C(F)(F)F)cc1 | 2% | . | . | . | . | .
COc1ccc(CC(=O)NC2CCN(c3cc(-c4ccc(Cl)cc4)[nH]n3)CC2)cc1 | i | ? | . | . | . | .
O=C(CCCc1ccccc1)N1CCC(Cc2nc(-c3ccc(F)cc3)no2)CC1 | i | 7.9µM* | 11µM* | 12µM* | 3% | 11µM*
CN(Cc1cn(-c2ccccc2)nn1)Cc1noc(C2CCC2)n1 | -7% | 6% | . | . | . | .
CN(C)C(=O)c1ccc2cc[nH]c2n1 | -13%[88.5 µM] | . | . | . | . | .
O=C(Nc1cccc2ccccc12)O[C@@H]1CO[C@H]2[C@@H]1OC[C@@H]2NC(=O)c1cccs1 | ? | 22µM* | 35µM* | ? | -2%[86.2 µM] | 31µM*
Fc1ccc(OC2CNC2)cc1F | -6%[88.5 µM] | . | . | . | . | .
CC(=O)Nc1ccc(NC(=O)c2cc3n(n2)CC(c2ccc(Br)cc2)OC3)cc1 (stereo not drawn) | -3% | ? | . | . | . | .
CC(C)NC(=O)CN1CCN(c2nccc(N3CCC(O)CC3)n2)CC1 | i | 2% | . | . | . | .
O=C(c1ccccc1)N1CCCC(C(=O)N2CCCC(c3nc4ncccc4[nH]3)C2)C1 (stereo not drawn) | i | . | . | . | . | .
CN1CCOc2c(C(=O)NCCc3ccccc3)cc(N3CCOCC3)cc21 | ? | 0%[70.6 µM] | . | . | . | .
COc1ccccc1CCC(=O)N1CCC2(CC1)N(C)C(=O)CS2(=O)=O | 2% | -20% | . | . | . | .
CC(Oc1ccccc1)C(=O)NCCc1noc(-c2ccncc2)n1 (stereo not drawn) | 2% | -3% | . | . | . | .
CCn1nccc1C(=O)N1CCCC(c2noc(COc3ccccc3)n2)C1 (stereo not drawn) | i | -27% | . | . | . | .
Cc1ccc(CN2CCn3c(nn(-c4ccc(C(F)(F)F)cc4)c3=O)C2)cc1 | -26% | 4% | . | . | . | .
COc1ccc(CC(=O)Nc2ccc([C@@H](O)[C@H]3COCC(=O)N3Cc3ccc(C(F)(F)F)cc3)cc2)cc1 | -5% | -25% | ? | -18% | -1% | -26%
O=C(c1ccccc1F)N1CCN(C(=O)c2nnn3c2COC(c2ccc(Cl)cc2)C3)CC1 (stereo not drawn) | 2% | 14µM* | 27µM* | ? | 2% | ?
COc1cc(NC(=O)c2cc3n(n2)CC(c2ccc(Br)cc2)OC3)cc(OC)c1OC (stereo not drawn) | -7% | ? | ? | -25% | -3% | -19%
COCc1noc(-c2ccc(N(C)CC3CC(=O)N(C(C)(C)C)C3)nc2)n1 (stereo not drawn) | -4% | 11µM* | 24µM* | ? | -1% | 22µM*
